# According to PubChem BioAssay (NCATS):
# Inconclusive results are not listed. Entries that show only a call come without a potency. Active and inactive are the calls of the source. Unless noted, the call rests on the fitted dose curve; in most records, active means well fitted curve in the direction sought with a large enough effect; inconclusive means small, poorly fitted or top-dose-only effect, or another doubt; inactive means no such curve, though single readings can be large; an effect the other way counts as inactive or inconclusive.
# What was measured:
# [1] = qHTS drug screen for cell cycle checkpoint inhibitors in PARPi-resistant BRCA-mutant ovarian cancer cell lines. (AID 1963452; calls by dose curve); settings: PEO1/OlaR viability, CellTiter-Glo luminescence, 96 h, stronger effect = lower value
# In short: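 PEO1, PEO4 and PEO1/OlaR ovarian cancer cells, 600 per well, exposed 96 h at 37C to a dilution series. Viability read by CellTiter-Glo luminescence, normalized to DMSO and empty wells; activity summarized as Z-AUC.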
# [2] = system: 3D7; assay: qHTS profiling for inhibitors of Plasmodium falciparum proliferation (AID 504749); further: nearly all actives have a fitted effect of over 60% in size; further: potency means the concentration at half of the fitted maximal effect; settings: P. falciparum in erythrocytes, SYBR Green DNA, 72 h; series mostly up to 28.7 µM
# In short: (§1)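 Quantitative HTS: compounds pinned into medium, infected erythrocytes added (0.3% parasitemia, 2.5% hematocrit), 72 h culture at 37 C under 5% CO2. Saponin/Triton lysis with SYBR Green I, overnight RT, then fluorescence read.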
# [3] = system: 7G8; assay: as above; settings: P. falciparum in erythrocytes, SYBR Green DNA, 72 h; series mostly up to 28.7 µM
# In short: as §1
# [4] = system: ATS189; assay: as above; settings: P. falciparum in erythrocytes, SYBR Green DNA, 72 h; series mostly up to 28.7 µM
# In short: as §1
# [5] = system: CP191; assay: as above; settings: P. falciparum in erythrocytes, SYBR Green DNA, 72 h; series mostly up to 28.7 µM
# In short: as §1
# [6] = system: CP192; assay: as above; settings: P. falciparum in erythrocytes, SYBR Green DNA, 72 h; series mostly up to 28.7 µM
# In short: as §1
# [7] = system: CP201; assay: as above; settings: P. falciparum in erythrocytes, SYBR Green DNA, 72 h; series mostly up to 28.7 µM
# In short: as §1
# [8] = system: CP203; assay: as above; settings: P. falciparum in erythrocytes, SYBR Green DNA, 72 h; series mostly up to 28.7 µM
# In short: as §1
# [9] = as above; settings: P. falciparum in erythrocytes, SYBR Green DNA, 72 h; series mostly up to 28.7 µM
# In short: as §1
# [10] = system: AA1029; assay: as above; settings: P. falciparum in erythrocytes, SYBR Green DNA, 72 h; series mostly up to 28.7 µM
# In short: as §1
# [11] = system: AS120; assay: as above; settings: P. falciparum in erythrocytes, SYBR Green DNA, 72 h; series mostly up to 28.7 µM
# In short: as §1
# [12] = system: ATS95; assay: as above; settings: P. falciparum in erythrocytes, SYBR Green DNA, 72 h; series mostly up to 28.7 µM
# In short: as §1
# [13] = system: C2A; assay: as above; settings: P. falciparum in erythrocytes, SYBR Green DNA, 72 h; series mostly up to 28.7 µM
# In short: as §1
# [14] = system: CP185; assay: as above; settings: P. falciparum in erythrocytes, SYBR Green DNA, 72 h; series mostly up to 28.7 µM
# In short: as §1
# [15] = system: CP194; assay: as above; settings: P. falciparum in erythrocytes, SYBR Green DNA, 72 h; series mostly up to 28.7 µM
# In short: as §1
# [16] = system: CP211; assay: as above; settings: P. falciparum in erythrocytes, SYBR Green DNA, 72 h; series mostly up to 28.7 µM
# In short: as §1
# [17] = system: CP215; assay: as above; settings: P. falciparum in erythrocytes, SYBR Green DNA, 72 h; series mostly up to 28.7 µM
# In short: as §1
# [18] = target: Nuclear receptor subfamily 1 group I member 2 (Homo sapiens) (UniProt O75469); assay: Dual reporter qHTS for agonist of Pregnane X Receptor (hPXR) against the NCATS DSHEA and TCM libraries: Luminescence readout (AID 1920059); settings: hPXR dual reporter cells, luciferase luminescence agonist; series mostly up to 40 µM
# In short: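 hPXR-LucHepG2 cells in phenol red-free DMEM with 5% charcoal-stripped FBS, 2000 cells/well, attached 5 h, then exposed 24 h at 37C to compounds; rifampicin as positive agonist control (2.8 nM–92 uM). Luciferase luminescence read.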
# [19] = target: Nuclear receptor subfamily 1 group I member 2 (Homo sapiens) (UniProt O75469); assay: Dual reporter qHTS for antagonist of Pregnane X Receptor (hPXR) against the NCATS DSHEA and TCM libraries: Luminescence Readout (AID 1920060); settings: hPXR dual reporter cells, luciferase luminescence, antagonist mode; series mostly up to 40 µM
# In short: (§2)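 Rifampicin-stimulated (2 uM final) hPXR-luciferase HepG2 cells were treated for 24 h with DSNP/TCM substances. Viability came from CellTiter-Fluor fluorescence, reporter activity from ONE-Glo luminescence.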
# [20] = Dual reporter qHTS for antagonist of Pregnane X Receptor (hPXR) against the NCATS DSHEA and TCM libraries: Fluorescence Readout (AID 1920061); settings: PXR dual reporter cells, antagonist mode; series mostly up to 40 µM
# In short: as §2
# [21] = measured here: PEO1 parental Z-AUC
# Nuclear receptor subfamily 1 group I member 2 (Homo sapiens), sequence (O75469 whole entry, looked up): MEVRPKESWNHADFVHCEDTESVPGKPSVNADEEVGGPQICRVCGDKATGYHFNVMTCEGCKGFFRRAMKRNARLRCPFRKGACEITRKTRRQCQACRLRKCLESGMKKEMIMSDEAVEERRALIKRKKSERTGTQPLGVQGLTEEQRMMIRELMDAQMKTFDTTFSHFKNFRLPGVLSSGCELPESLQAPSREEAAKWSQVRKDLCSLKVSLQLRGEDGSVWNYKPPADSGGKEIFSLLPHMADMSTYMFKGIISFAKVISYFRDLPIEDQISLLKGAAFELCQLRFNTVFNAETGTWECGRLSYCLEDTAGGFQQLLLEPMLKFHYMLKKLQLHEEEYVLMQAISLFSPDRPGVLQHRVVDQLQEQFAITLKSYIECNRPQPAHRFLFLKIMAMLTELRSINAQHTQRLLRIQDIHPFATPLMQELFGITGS
compound,measurement,setting,value
CCCc1c(OCCCOc2ccc(OCC(=O)O)cc2)ccc(C(C)=O)c1O,Z-AUC,[1],1.58 (inactive)
same,Z-AUC,[1]; [21],1.27
same,Z-AUC,[1]; measured here: PEO4 Z-AUC,1.18
CN(C)S(=O)(=O)c1ccc2c(c1)/C(=C/c1cc3c([nH]1)CCCC3)C(=O)N2,Z-AUC,[1],1.05 (inactive)
same,Z-AUC,[1]; [21],0.668
same,Z-AUC,[1]; measured here: PEO4 Z-AUC,0.277
COc1cc(/C=C(\C#N)C(=O)Nc2nnc(C(F)(F)F)s2)ccc1OCc1ccc(C(F)(F)F)cc1C(F)(F)F,Z-AUC,[1],0.582 (inactive)
same,Z-AUC,[1]; [21],0.483
same,Z-AUC,[1]; measured here: PEO4 Z-AUC,0.578
c1ccc(C2CN3CCSC3=N2)cc1 (configuration not stated),Potency,[2],11.2 µM (active)
same,Potency,[3],0.794 µM (active)
same,Potency,[4],5.01 µM (active)
same,Potency,[5],7.94 µM (active)
same,Potency,[6],19 µM (active)
same,outcome,[7],inactive
same,Potency,[8],16.9 µM (active)
CC(C)NC[C@H](O)COc1ccc(CC(N)=O)cc1,outcome,[9],inactive
same,Potency,[2],inactive
same,Potency,[3],inactive
same,outcome,[10],inactive
same,outcome,[11],inactive
same,Potency,[4],inactive
same,outcome,[12],inactive
same,outcome,[13],inactive
same,outcome,[14],inactive
same,Potency,[5],inactive
same,Potency,[6],inactive
same,outcome,[15],inactive
same,outcome,[7],inactive
same,Potency,[8],inactive
same,outcome,[16],inactive
same,outcome,[17],inactive
CCCCCCCCCCCCCCCCCCOC[C@H](COP(=O)([O-])OCC[N+](C)(C)C)OC,outcome,[9],inactive
same,Potency,[2],inactive
same,Potency,[3],inactive
same,outcome,[10],inactive
same,outcome,[11],inactive
same,Potency,[4],inactive
same,outcome,[12],inactive
same,outcome,[13],inactive
same,outcome,[14],inactive
same,Potency,[5],inactive
same,Potency,[6],inactive
same,outcome,[15],inactive
same,outcome,[7],inactive
same,Potency,[8],inactive
same,outcome,[16],inactive
same,outcome,[17],inactive
CCCCCCCCCCCCCCC[C@H](O)[C@H](N)CO,outcome,[9],inactive
same,Potency,[2],inactive
same,outcome,[10],inactive
same,outcome,[11],inactive
same,Potency,[4],inactive
same,outcome,[12],inactive
same,outcome,[13],inactive
same,outcome,[14],inactive
same,Potency,[5],inactive
same,Potency,[6],inactive
same,outcome,[15],inactive
same,outcome,[7],inactive
same,Potency,[8],inactive
same,outcome,[16],inactive
same,outcome,[17],inactive
C=C1C[C@@]23CC[C@H]4[C@@](C)(CCC[C@@]4(C)C(=O)OC4OC(CO)C(O)C(O)C4O)[C@@H]2CC[C@]1(OC1OC(CO)C(O)C(O)C1OC1OC(CO)C(O)C(O)C1O)C3 (some centres not stated),outcome,[18],inactive
same,outcome,[19],inactive
same,outcome,[20],inactive
CN1C2CCC1CC(OC(c1ccccc1)c1ccccc1)C2 (configuration not stated),outcome,[9],inactive
same,Potency,[2],inactive
same,Potency,[3],4.47 µM (active)
same,outcome,[11],inactive
same,outcome,[13],inactive
same,Potency,[6],inactive
same,Potency,[8],inactive
same,outcome,[16],inactive
CC1=C(/C=C/C(C)=C/C=C/C(C)=C\C(=O)O)C(C)(C)CCC1,Z-AUC,[1],-0.242 (inactive)
same,Z-AUC,[1]; [21],0.115
same,Z-AUC,[1]; measured here: PEO4 Z-AUC,0.0344
O=C1Nc2ccc(I)cc2/C1=C/c1cc(Br)c(O)c(Br)c1,Z-AUC,[1],1.3 (inactive)
same,Z-AUC,[1]; [21],0.638
same,Z-AUC,[1]; measured here: PEO4 Z-AUC,0.686
O=C(O)/C=C/c1ccc(O)c(O)c1,outcome,[19],inactive
same,outcome,[20],inactive
CC(O)C(O)[C@H]1CNc2nc(N)[nH]c(=O)c2N1 (some centres not stated),outcome,[9],inactive
same,Potency,[2],inactive
same,outcome,[10],inactive
same,outcome,[11],inactive
same,Potency,[4],inactive
same,outcome,[12],inactive
same,outcome,[13],inactive
same,outcome,[14],inactive
same,Potency,[5],inactive
same,Potency,[6],inactive
same,outcome,[15],inactive
same,outcome,[7],inactive
same,Potency,[8],inactive
same,outcome,[16],inactive
same,outcome,[17],inactive
